# Screening data (PubChem)
# Most compounds without a hit are left out; they make up all but 11% or so of the library.
# RORg inh – blocks mouse ROR gamma transcriptional activity. Drosophila S2 Gal4-RORgamma UAS-luciferase reporter, 20 h. P51450. AID 2551. 310,000 compounds, 5.4% hits. Potency, µM (doses to about 53.6 µM), for inactives: at the top dose activity change, negative = inhibition, usual class: inhibitors; also: potency is read from the fitted curve at half-maximal effect; % is scaled to controls: 0 for no effect and ±100 for the full control effect; nearly all actives have a fitted effect of over 60% in size
# Target sequence (P51450 whole entry, looked up, the tested form may be a part): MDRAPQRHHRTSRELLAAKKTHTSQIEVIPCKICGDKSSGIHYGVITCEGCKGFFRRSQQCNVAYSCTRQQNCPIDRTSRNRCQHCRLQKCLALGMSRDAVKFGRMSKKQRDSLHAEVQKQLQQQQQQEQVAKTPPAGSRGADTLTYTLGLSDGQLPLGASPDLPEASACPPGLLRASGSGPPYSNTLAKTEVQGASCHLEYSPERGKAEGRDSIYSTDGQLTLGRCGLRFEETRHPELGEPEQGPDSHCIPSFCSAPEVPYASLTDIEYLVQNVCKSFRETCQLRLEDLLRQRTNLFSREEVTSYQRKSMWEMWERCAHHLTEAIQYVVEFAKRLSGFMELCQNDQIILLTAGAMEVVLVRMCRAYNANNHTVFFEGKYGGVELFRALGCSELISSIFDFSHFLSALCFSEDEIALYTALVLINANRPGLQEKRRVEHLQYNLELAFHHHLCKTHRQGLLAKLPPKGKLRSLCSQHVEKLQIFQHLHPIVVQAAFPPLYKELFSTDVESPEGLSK
#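 Using a luciferase readout, inhibitors were identified by reduced reporter activity in Drosophila cells coexpressing a copper-inducible Gal4–ROR gamma fusion and UAS-driven Photinus luciferase, incubated 20 hr after 700 uM copper sulfate.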
# MCF10A rerep – DNA re-replication induction in MCF 10a cells. MCF 10A DNA re-replication, Hoechst nuclear intensity, 48 h. 350,000 compounds, 2.9% hits. Potency, µM (titrated, usually from 46.1 µM), for inactives: at the top dose activity, positive = re-replication, most hits filed as activators; also: potency is read from the fitted curve at half-maximal effect; % of control where 0% means no effect; nearly all actives have a fitted effect of over 50% in size
# VP16 counter – counter-screen for ROR gamma inhibitors: Gal4-VP16 reporter. AID 2546. Drosophila S2 Gal4-VP16 UAS-luciferase, luminescence, 20 h. Potency, µM (titrated, usually from 53.6 µM), for inactives: at the highest dose activity, negative = inhibition, usual class: inhibitors. 310,000 compounds, 3.5% hits;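 also: Gal4-VP16 expression switched on by copper sulfate through the metallothionein promoter; potency is read from the fitted curve at half-maximal effect; % is scaled to controls: 0 for no effect and ±100 for the full control effect; nearly all actives have a fitted effect of over 50% in size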
# SW480 rerep – induces DNA re-replication in SW480 colon adenocarcinoma cells; SW480 DNA re-replication, Hoechst DNA content imaging, 48 h; Potency, µM (series often up to 46.1 µM), for inactives: top-dose re-replication activation, actives largely listed as activators; 340,000 compounds, 1.8% hits; AID 624297; also: potency is read from the fitted curve at half-maximal effect; % of control where 0% means no effect; nearly all actives have a fitted effect of over 55% in size
#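 SW480 cells exposed to compounds for 48 hr at 37 C, 5% CO2, then Hoechst-stained 40 min. Nuclear DNA content imaged by fluorescence scanning (405 nm excitation, 500-530 nm emission); re-replication scored as increased high-intensity nuclei.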
# IL1B secr inh – inhibitors of inflammasome signaling (IL-1 beta secretion) | 360,000 compounds, 4.7% hits | AID 743279 | THP-1 LPS/ATP IL-1B secretion, AlphaLISA, 16 h; stronger effect = lower value | activity change, % at 57.5 µM; in the data active = activity change below about -50%; inconclusive = mostly about -30% to -49%; also: % is scaled to controls: 0 for no effect and ±100 for the full control effect
#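 THP-1 cells pretreated 1 hr with compounds (up to 57.5 uM final), then stimulated with LPS (250 ng/mL final) plus ATP (1.25 mM final); secreted IL-1B measured by AlphaLISA after 16 hr, decreased signal indicating inhibition.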
# * marks the source's active call; other numbers are inactive results; ? = inconclusive; / = no result shown; [ ] = remark or other dose. Unless noted, calls follow the shape of the dose curve; as a rule, active = well fitted curve in the direction sought with a large enough effect; inconclusive = small, poorly fitted or top-dose-only effect, or another doubt; inactive = no such curve, though single readings can be large; an effect the other way counts as inactive or inconclusive.
SMILES,RORg inh,MCF10A rerep,VP16 counter,SW480 rerep,IL1B secr inh
Cc1ccccc1NC(=S)NC(=O)CCc1ccccc1,19%,-3%,-10%,4%,3
COc1ccccc1Nc1nc(NCc2ccco2)c2ccccc2n1,12%,23µM*,?,-24%,/
O=C(NC(=S)Nc1ncc(Br)cc1Br)c1cncc(Br)c1,6.3µM*,-5%,?,-2%,3
CCOc1ccc2nnnn2n1,-25%,3%,-2%,0%,15
CCN1C(=O)[C@H]2[C@@H](c3ccc(C(F)(F)F)cc3)N[C@]3(CCCN(Cc4ccc(C(F)(F)F)cc4)C3=O)[C@H]2C1=O,/,/,/,/,-21
Cc1ccc(C(=O)NCCCc2ccccc2)c(Cl)c1,11µM*,5%,-17%,4%,-13
Oc1cc(-c2ccc(N3CCCCC3)nc2)cc2cccnc12,/,?,/,0.82µM*,/
COc1ccc(-c2ccc3nnc(SCC(N)=O)n3n2)cc1,3%,-5%,2%,?,-6
CCCCN(C(=O)CSc1nnc(-c2ccc(OC)cc2)n1C(C)C)c1c(N)n(Cc2ccccc2)c(=O)[nH]c1=O,-2%,29%,?,2%,?
O=c1c2cccc3c2c(nn1CN1CCOCC1)-c1ccccc1-3,-20%,?,-18%,-1%,-14
CCC(C)NC(=O)C1(N2C(=O)c3ccccc3C2=O)CCCC1 (stereo not given),/,3%,/,1%,0
Cc1cc(C)c(C)c(S(=O)(=O)N2CCN(C(=O)c3ccccn3)CC2)c1C,/,10%,/,-10%,9
Cc1cc(C)n(CCc2nc(-c3cc4ccccc4o3)cs2)n1,?,20%,-30%,1%,-10
O=C(NNC(=S)Nc1cccc(C(F)(F)F)c1)c1cccc(Cl)c1,?,?,?,?,-11
CN(Cc1cc(Br)cc(Br)c1N)C1CCCCC1,?,27µM*,-3%,?,/
COc1cccc(-c2ccc3c(c2)O[C@H](CN(C)C(=O)c2ccccc2F)[C@H](C)CN([C@H](C)CO)S3(=O)=O)c1,/,/,/,/,-29
O=[N+]([O-])c1ccc(/C=C/c2ccc3cccc(O)c3n2)cc1,2.5µM*,24%,?,?,7
O=C(Nc1ccccn1)c1cc2ccccc2o1,4µM*,1%,6.3µM*,1%,-97*
CC(=O)n1cc(N(C(=O)CCl)c2ccc(Cl)cc2)c2ccccc21,?,?,?,2.6µM*,0
Cc1ccc(-c2csc3nc4c5ccccc5c(NCCCN(C)C)nn4c(=O)c23)cc1,?,18µM*,?,?,?
COc1cccc(/C=C/c2ccc3cccc(O)c3n2)c1OC,2.8µM*,-14%,5.6µM*,?,35
COC(=O)C1=C(C)NC(C)=C(C(=O)OC)C1C(=O)OCC(=O)NC1CCCCC1C (stereo not given),/,/,/,/,-1
CC(C)N(C(=O)Nc1ccc2nsnc2c1)C(C)C,-11%,16µM*,-20%,?,?
CC1(c2nnnn2Cc2ccccc2)CCC(=O)N1Cc1cccnc1 (stereo not given),/,/,/,/,6
COc1cccc(N2CCN(c3ccc4nnc(CCC(=O)Nc5ccccn5)n4n3)CC2)c1,-16%,2%,-4%,9%,-3
SMILES,RORg inh,MCF10A rerep,VP16 counter,SW480 rerep,IL1B secr inh
COCCCNC(=O)CCCN1C(=O)c2cccnc2Sc2ccccc21,17%,-5%,-4%,-22%,0
C#CCCCO/N=C1/C[C@@H](O)[C@@H](O)[C@@H]2[C@H]3C(=O)N(c4ccc(F)cc4F)C(=O)[C@@H]3CC[C@H]12,-1%[10 µM],/,-4%[10 µM],/,/
CCOc1ccc(NC(=O)CN(C)C(=O)C2CC(=O)N(c3ccc4c(c3)OCCO4)C2)cc1OCC (stereo not given),/,1%,/,-1%,-2
CC1(C)Cc2c(C#N)c(NCCN3CCOCC3)nc(-c3ccccc3)c2CO1,14%,0%,-3%,7.3µM*,-11
CCN1CCN(c2ccc(NC(=O)CCc3c(C)nc4c(-c5ccccc5)c(C)nn4c3C)cc2)CC1,-32%,18%,3%,?,-62*
O=C(COC(=O)c1ccccc1C(=O)c1ccc(Cl)c([N+](=O)[O-])c1)NC1CC1,?,3.3µM*,0%,?,-103*
CC12CCC(/C(=N/O)C1=O)C2(C)C (stereo not given),-6%,/,-3%,/,/
COc1ccc(/C=C/c2ccc3cccc(O)c3n2)c(OC)c1OC,3.2µM*,1.6µM*,?,?,-91*
CCCCN(CCCNC(=O)c1ccc2c(c1)NC(=O)CN2C)c1ccccc1,/,/,/,/,-103*
COc1ccc(C2CC(c3cccs3)=NN2C(=O)CCl)cc1OC (stereo not given),?,3.3µM*,?,2.1µM*,-103*
Cc1cccc(NC(=O)CN2C(=O)N/C(=C/c3ccc(-c4cccc(C(=O)O)c4C)o3)C2=O)c1,-24%,5%,-2%[10 µM],-5%,-7
CC(=O)c1cccc(NC(=O)Cn2cnc(S(=O)(=O)N3CCOCC3)c2)c1,-12%,-6%,-6%,-3%,7
Oc1ccc(/C=N/Nc2nc(N3CCCC3)nc(N3CCCC3)n2)cc1O,?,10%[9.22 µM],-24%,-7%,34
Cc1ccc([N+](=O)[O-])cc1NC(=O)c1c(-c2ccccc2)noc1C,-2%,12%,-9%,4%,7
O=c1cc(-c2cccc(O)c2O)oc2ccccc12,-36%,/,-15%,/,/
O=C(CCn1c(=O)c2cccn2c2cccnc21)N1CCN(c2cccc(Cl)c2)CC1,-27%,15%,?,-4%,23
Cc1cc2c3c(c1)C1(C(=O)N3C(C)(C)CC2C)C(C#N)=C(N)Oc2n[nH]c(C)c21 (stereo not given),-7%,28%,-9%,?,?
CCN(C(=O)COC(=O)c1ccc(O)cc1O)c1c(N)n(Cc2ccccc2)c(=O)[nH]c1=O,/,-2%,/,0%,-8
COc1ccc(C(C#N)N2CCC(c3ccccc3)=N2)cc1 (stereo not given),10%,?,29%,23%,-90*
COc1ccc(CNC(=O)Cn2ccc3cc(S(=O)(=O)N4CCCC4)ccc32)cc1OC,-25%,2%,-6%,-20%,14
CC1(CCc2ccccc2)NC(=O)N(CC(=O)Nc2c(F)cccc2F)C1=O (stereo not given),/,1%,/,-14%,-9
Cc1ccc(/C=[N+](\[O-])c2ccc(N(C)C)cc2)c2nsnc12,5µM*,11µM*,?,?,-99*
CNC(=S)NNC(=O)COc1cccc(C)c1C,1.4µM*,-2%,7.1µM*,-2%[9.22 µM],3
COc1nc(C)nc2c1sc1nc3c(cc12)COC(C)(C)C3,-24%,-6%,-16%,-12%,-51*
